DT40 TDP1 CPT = growth inhibition of DT40 Tdp1-/-;hTDP1 cells with camptothecin (screen for TDP1 inhibitors); chicken DT40 Tdp1-/-;hTDP1 cells + 20 nM CPT, ATP luminescence, 48 h; Potency, µM (titrated, usually from 46.2 µM), without a hit: at the highest dose activity change, negative = growth inhibition, actives largely listed as inhibitors; AID 686979; hit rate 12% among 420,000; also: potency is read from the fitted curve at half-maximal effect; nearly all actives have a fitted effect of over 55% in size
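Chicken DT40 Tdp1-/- cells stably complemented with human TDP1 were seeded at 400 cells/well in medium containing 20 nM camptothecin, exposed to pin-transferred compounds, and grown at 37 °C for at least 48 hr. Viability was read as ATP luminescence.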
IL1B secr inh = inflammasome signaling inhibition, IL-1 beta readout | THP-1 LPS/ATP IL-1B secretion, AlphaLISA, 16 h; active compounds read low | activity change, % at 57.5 µM | hit rate 4.7% among 360,000 | AID 743279; in the data active = activity change below about -50%; inconclusive = mostly about -30% to -49%
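THP-1 cells pretreated 1 hr with compounds (up to 57.5 uM final), then stimulated with LPS (250 ng/mL final) plus ATP (1.25 mM final); secreted IL-1B measured by AlphaLISA after 16 hr, decreased signal indicating inhibition.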
DT40 TDP1 no CPT = qHTS for Inhibitors of human tyrosyl-DNA phosphodiesterase 1 (TDP1): qHTS in cells in absence of CPT | DT40 Tdp1-/- hTDP1 cells, no CPT, ATP luminescence, 48 h | hit rate 15% among 420,000 | AID 686978, 2013 | Potency, µM (series often up to 46.2 µM), inactives show top-dose activity change, negative = growth inhibition, actives largely listed as inhibitors; also: potency is read from the fitted curve at half-maximal effect; nearly all actives have a fitted effect of over 55% in size
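Stably hTDP1-transfected Tdp1-null chicken DT40 cells were treated with library compounds minus camptothecin and grown for at least 48 hr at 37 °C, after which cellular ATP was quantified by luminescence.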
HT1080NT lethal = kills 2HG-producing HT-1080-NT fibrosarcoma cells; Potency, µM (titrated, usually from 46.1 µM), for the others: top-dose activity, negative = less viability, usual class: cytotoxic; hit rate 1.6% among 360,000; HT-1080-NT fibrosarcoma viability, CellTiter-Glo ATP luminescence, 48 h;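 also: NT is the 2HG producing partner of a matched IDH1 knockdown line; potency is read from the fitted curve at half-maximal effect; 0% = DMSO-treated cells and -100% = media-only wells without cells; nearly all actives have a fitted effect of over 55% in size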
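Viability by CellTiter-Glo luminescence after 48 h compound exposure at 37C of HT-1080-NT cells (750/well, RPMI, 5% FBS). % activity scaled between DMSO wells and medium-only wells, then curve-fitted and categorized by curve class.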
12-LOX inh = ALOX12 (human) lipoxygenase inhibition | AID 1671190 | Potency, µM (highest dose often 108 µM), for inactives: at the highest dose activity change, negative = inhibition, most hits filed as inhibitors | hit rate 1.1% among 580,000 | purified 12hLO, xylenol orange hydroperoxide absorbance | P18054; also: potency is read from the fitted curve at half-maximal effect
Target sequence (P18054 whole entry, looked up): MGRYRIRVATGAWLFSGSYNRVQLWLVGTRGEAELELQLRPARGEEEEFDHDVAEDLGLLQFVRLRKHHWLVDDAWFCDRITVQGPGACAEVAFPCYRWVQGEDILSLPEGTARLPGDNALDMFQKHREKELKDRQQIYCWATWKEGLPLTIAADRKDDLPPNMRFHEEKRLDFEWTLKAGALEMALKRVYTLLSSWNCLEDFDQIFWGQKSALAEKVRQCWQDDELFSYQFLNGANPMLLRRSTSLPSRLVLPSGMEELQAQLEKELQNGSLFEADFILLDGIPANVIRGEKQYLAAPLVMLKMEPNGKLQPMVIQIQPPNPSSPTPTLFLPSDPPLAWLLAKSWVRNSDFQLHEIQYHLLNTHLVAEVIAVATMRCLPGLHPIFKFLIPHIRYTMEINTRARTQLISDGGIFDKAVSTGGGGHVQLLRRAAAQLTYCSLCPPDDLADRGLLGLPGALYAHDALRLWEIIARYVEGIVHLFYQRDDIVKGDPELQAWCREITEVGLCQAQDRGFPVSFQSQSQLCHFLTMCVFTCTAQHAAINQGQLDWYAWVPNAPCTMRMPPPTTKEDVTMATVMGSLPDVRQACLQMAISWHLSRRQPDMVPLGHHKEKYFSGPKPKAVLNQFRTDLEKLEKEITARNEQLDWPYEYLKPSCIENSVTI
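Purified human 12hLO at 150 nM in 25 mM Hepes, 0.01% Triton X-100, pH 7.0, preincubated 15 min at room temperature with compound. Reaction started with 40 uM arachidonic acid, 30 min at room temperature. Hydroperoxide measured by Fe-xylenol orange, 573/405 nm absorbance ratio.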
HT1080 IDH1KD tx = toxicity to HT-1080 IDH1 knockdown cells (counter line). HT-1080 IDH1 knockdown viability, ATP luminescence, 48 h. Potency, µM (top dose mostly 46.1 µM), for inactives: top-dose activity, negative = toxicity, hits mostly cytotoxic. hit rate 2% among 360,000. AID 686971;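 also: potency is read from the fitted curve at half-maximal effect; 0% = DMSO wells and -100% = cell-free medium wells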
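Luminescent ATP read-out (CellTiter-Glo, 10 min at room temperature) after 48 h compound exposure at 37 °C gave viability of IDH1-knockdown HT-1080 cells. Activity was normalised to DMSO and cell-free wells, then fitted as concentration-response curves.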
The depositor's hits bear a star; ? = inconclusive; . = no result shown; [ ] = remark or other dose. Only a selection was taken, and hits are over-represented in it overall. Unless noted, calls follow the shape of the dose curve; as a rule, active = well fitted curve in the direction sought with a large enough effect; inconclusive = small, poorly fitted or top-dose-only effect, or another doubt; inactive = no such curve, though single readings can be large; an effect the other way counts as inactive or inconclusive. Unless noted, % is scaled to controls: 0 for no effect and ±100 for the full control effect.

SMILES	DT40 TDP1 CPT	IL1B secr inh	DT40 TDP1 no CPT	HT1080NT lethal	12-LOX inh	HT1080 IDH1KD tx
CCC/C(C#Cc1ccc(N(C)C)cc1)=C1/c2ccccc2C(=O)N1c1ccccc1	15µM*	4	16µM*	2%	-23%	1%
NCc1csc(Nc2ccc(C(=O)c3ccccc3)cc2)n1	0.92µM*	-9	1µM*	?	3%	?
CCOC(=O)c1ccc(-c2ccccc2)cc1	.	.	.	.	7%	.
COC(=O)c1ccc(NC(=O)C(NC(=O)c2ccc(C)cc2)C(C)C)c(C)c1 (stereo unspecified)	.	.	.	.	1%	.
CCCc1nnc(NC(=O)CCC(=O)N2CCN(Cc3ccccc3)CC2)s1	-19%	46	14%	2%	-10%	11%
Cc1ccc(CNC(=O)c2cccc(CS(C)=O)c2)cc1 (stereo unspecified)	.	.	.	.	21%	.
COc1ccc(NC(=O)C2CCCN(c3ncnc4onc(C)c34)C2)cc1OC (stereo unspecified)	?	.	23µM*	.	-9%	.
COc1ccc(C(=O)Nc2cccc3ccc(C)nc23)cc1Cl	.	.	.	.	7%	.
Cc1cccnc1NC(=O)CN1C(=O)COc2ccc(Cl)cc21	9%	3	-8%	4%	13µM*	8%
CCOC(=O)c1c(C)[nH]c(NC(=O)Nc2cccc(C)c2)c1C	.	.	.	.	-26%	.
Cc1ccc(N(NC(=O)C(O)(c2ccccc2)c2ccccc2)C(=O)CCl)cc1	4.1µM*	-98*	5.2µM*	5.2µM*	-30%	5.8µM*
CN(C)c1ccc(/C=C2\CCC/C(=C\c3ccccc3)C2=O)cc1	?	-65*	?	12%	-21%	12%
Cc1ccc(S(=O)(=O)Nc2cccc3cccnc23)cc1	?	-97*	21µM*	-2%	0%	-20%
COc1cc2ccccc2cc1C(=O)N(CCN(C)C)c1nc2ccc(C)cc2s1	?	-21	?	23µM*	?	16µM*
O=C(NC1CCCCCC1)c1ccc(CS(=O)c2ccc(Br)cc2)o1 (stereo unspecified)	?	.	?	.	-1%	.
Cc1ccc2nc(N3CCN(Cc4nnnn4C4CCCC4)CC3)c(C#N)cc2c1	?	-4	23µM*	-13%	-24%	-5%
COc1ccccc1CNC(=O)c1cc2cccc3c2n1CCS3	18µM*	.	?	.	-20%	.
C=C[C@@H]1c2c(F)cccc2N(S(=O)(=O)c2ccc(C)cc2)[C@H](c2ccc(OC(C)=O)cc2)C1(C#N)C#N	?	-7	21µM*	?	4%	?
O=C(CCC(=O)N1CCN(c2ccccc2F)CC1)c1ccc(F)cc1	1%	-6	?	2%	-18%	3%
O=C(Cc1cccc(F)c1)N1CCC(Oc2ccccc2-c2nc(C3CC3)no2)C1 (stereo unspecified)	.	.	.	.	1%	.
CCOC(=O)c1cc(C2(O)CCOC(C)(C)C2)on1 (stereo unspecified)	.	.	.	.	-10%	.
COC(=O)Nc1ccc(S(=O)(=O)N2CCC(C(=O)N(C)C3CCCCC3)CC2)cc1	?	2	26µM*	-9%	-2%	-6%
CSc1ncccc1C(=O)N[C@@H]1CCOC[C@H]1Oc1ccc(C#N)cc1	.	.	.	.	24%	.
CC1=C[C@@H](CN2CCC(C(N)=O)CC2)[C@H](C(C)C)C[C@H]1Cc1nnc(-c2ccc(N(C)C)cc2)o1	.	.	.	.	48%	.
COc1ccc(/C=C2\Oc3cc(OS(=O)(=O)c4ccccc4)ccc3C2=O)cc1	.	.	.	.	-4%	.
SMILES	DT40 TDP1 CPT	IL1B secr inh	DT40 TDP1 no CPT	HT1080NT lethal	12-LOX inh	HT1080 IDH1KD tx
C=C(C)Cn1c(CCCNC(=O)CCC)nc2ccccc21	13µM*	8	15µM*	-2%	19%	-10%
COc1ccc(CNC(=O)N2C[C@@H](Oc3cccnc3)C[C@@H]2C(=O)N2CCOCC2)cc1	.	.	.	.	43%	.
Cn1cccc1C(=O)N1CCC2(CCN(C(=O)Nc3ccccc3)CC2)CC1	?	.	?	.	-11%[57.4 µM]	.
Cc1cnn(CCC(=O)N2CCC3(CC2)CN(c2ccncn2)CC3CO)c1 (stereo unspecified)	.	.	.	.	28%	.
Nc1ccccc1Nc1nc2ccccc2[nH]1	?	-15	26µM*	-30%	-15%	-28%
CCN1CCN(C(=O)c2cc(COc3ccc(F)cc3F)on2)[C@@H](C)C1=O	-41%	49	16µM*	0%	-7%	-3%
COc1ccc(/C=C2\Sc3ccc(C(=O)NCC4CCCO4)cc3N(C)C2=O)cc1 (stereo unspecified)	?	7	-18%	?	-10%	-7%
Cc1nc2ccc(Cl)cc2cc1C(=O)Nc1ccncc1	.	.	.	.	-8%	.
COc1ccc(NC(=O)CC2C(=O)N(c3cccc(OC)c3)C(=O)N2CCc2cccs2)cc1 (stereo unspecified)	?	.	21µM*	.	8%	.
O=C(Nc1cc(Cl)ccc1F)C12CC3CC(CC(C3)C1)C2	.	.	.	.	-20%	.
CCc1ccc(C(=O)Cn2ncc(Cl)c(Cl)c2=O)cc1	3.7µM*	-116*	2.9µM*	15µM*	286%	?
CCC(CO)Oc1cc(NCc2ccccc2F)c2ncn(C(C)C)c2c1 (stereo unspecified)	21µM*	30	16µM*	-8%	4%	-2%
